# According to the supplement of paper PMC3334620:
# In all, about 33,000 sequences were measured (“E-score (-0.5 to 0.5)”: median about -0.013, highest 2% from about 0.3 on). This is one part of a sample in which the highest values are shown more often than they occur.
# Target: T1, Msn1 (UniProt P22148)
# T1 sequence: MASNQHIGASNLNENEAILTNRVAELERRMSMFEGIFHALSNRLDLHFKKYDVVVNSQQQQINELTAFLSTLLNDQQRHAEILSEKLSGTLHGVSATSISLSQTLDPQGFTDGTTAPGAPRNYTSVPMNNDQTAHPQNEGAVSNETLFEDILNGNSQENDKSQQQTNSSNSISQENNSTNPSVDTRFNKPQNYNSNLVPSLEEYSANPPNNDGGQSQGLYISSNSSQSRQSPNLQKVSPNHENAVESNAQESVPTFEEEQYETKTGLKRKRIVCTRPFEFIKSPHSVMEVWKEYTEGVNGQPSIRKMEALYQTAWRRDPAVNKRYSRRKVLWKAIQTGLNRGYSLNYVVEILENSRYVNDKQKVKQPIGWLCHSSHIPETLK
# Assay: PBM E-score (8-mer binding enrichment) (E-score (-0.5 to 0.5)); higher = stronger / more preferred TF binding
# Conditions: protein concentration: 200 nM; construct: GST-full length
# Protocol: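 Universal 'all 10-mer' protein binding microarrays (Agilent AMADID 015681) probed with GST-tagged S. cerevisiae TFs (full-length or DBD) made by in vitro transcription/translation (PURExpress), about 100-200 nM. Bound TF was detected with fluorescent anti-GST. Each ungapped 8-mer (which stands for itself and its reverse complement) is scored by the PBM enrichment score (E-score), a modified Wilcoxon-Mann-Whitney statistic from -0.5 to +0.5, computed with the Universal PBM Analysis Suite. Scale: above 0.35 generally sequence-specific binding.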
row,Sequence,PBM E-score
1,AGTATTGG,-0.0788
2,CGTTTGAC,0.12
3,GAGTGTGC,0.0104
4,ATTTGAGC,-0.0055
5,GCGACAGA,0.144
6,CGGACATC,0.387
7,GACATCAC,0.118
8,AAAACACC,0.0787
9,CACAAAGC,0.161
10,ATAGCACA,-0.0389
11,TCTGGAAA,-0.0457
12,GATGTCCC,0.462
13,GGTGTCAC,-0.0252
14,ACTTCCCT,-0.185
15,AAGGACAT,0.49
16,AAAACGCC,0.045
17,GAAGACCA,-0.102
18,CTGACAAC,0.108
19,GCAAGACA,0.157
20,ACAAAAAG,0.216
21,CAGACACA,0.28
22,CAAAGTGC,0.0233
23,ACAGACAA,0.44
24,AAGGACCT,0.0694
25,TAAGGACA,0.481

row,Sequence,PBM E-score
1,AAAAAATC,0.105
2,ACAAATCC,0.265
3,CTACATAA,-0.237
4,GTCCTAGA,0.342
5,AATATTAT,0.208
6,AAGTCCTG,0.292
7,CGCAGACA,0.323
8,ACGCTGGG,-0.406
9,CGAGGACA,0.453
10,AGGTCTAG,-0.134
11,AAACAAAA,0.127
12,TACCGGGA,0.148
13,GCCTTTCC,-0.0629
14,CTTCCAGA,-0.0473
15,GCATGTAA,-0.12
16,TACAAATA,0.281
17,GTGAGAGA,-0.0903
18,CCTTTGTA,0.163
19,CCACTGGA,-0.216
20,GACATGCA,0.276
21,GCCTTTGA,0.0544
22,AGACAAAA,0.437
23,CAGCAAAA,0.0953
24,ATCACCAA,-0.0626
25,CGACAAGA,0.121

row,Sequence,PBM E-score
1,GTTTGTCA,0.299
2,ACAAATGA,0.317
3,AAAAATGC,0.0785
4,CGGACATA,0.469
5,GTGTCACA,0.261
6,CGATATCG,0.0659
7,CACCGGTA,0.0943
8,GGTGGACA,0.325
9,GCTGCGTA,-0.124
10,TTAGAAAA,0.109
11,AACATTCC,-0.0175
12,GGAGCTCA,-0.0253
13,CGAAGCAC,0.0622
14,CCTAGCTC,-0.148
15,GTATGGAA,-0.0401
16,GAATGTCA,0.373
17,CAAGACAC,0.183
18,AGGTACCA,-0.036
19,ACAGTGCC,0.063
20,CACAAGAC,-0.118
21,CAGACATG,0.26
22,ACGTAGCG,-0.138
23,CCAACGGC,-0.132
24,ACGTGACA,0.27
25,TTGAGCAA,-0.0524

row,Sequence,PBM E-score
1,AACGGACA,0.344
2,ATTGTCAC,0.297
3,TACTAATA,0.0704
4,ACATTTCT,0.204
5,CCCATGTC,0.316
6,AGGTTAAC,-0.0876
7,TAGGTGAA,0.0103
8,TCAAGACA,0.247
9,AAAGTCCA,0.378
10,CACCAACG,0.185
11,ACACAATA,0.15
12,ATCTGTCG,0.0829
13,CGATACCG,-0.0866
14,GTTAGAAA,-0.0269
15,AGGGTAAG,0.00826
16,AACGAATA,-0.0354
17,GGGGACAC,0.28
18,ATACGACA,0.133
19,GATCTTAC,0.00117
20,CTAATGAC,-0.12
21,ACATATTG,0.321
22,AGACCCTG,-0.165
23,AGACACAA,0.332
24,CCGGTACA,0.319
25,CTTAGCAC,-0.0653

row,Sequence,PBM E-score
1,ATACAGCA,0.103
2,GACAAGGA,0.311
3,CCTGTCTC,-0.0622
4,CCATAGAG,0.0389
5,GACAGGAC,0.17
6,TACACAAA,0.205
7,AGACAATC,0.359
8,GGCAGACA,0.079
9,ACATTCGT,0.0578
10,AATATTAG,0.131
11,CTCAACGC,-0.267
12,ACGTACAG,-0.0675
13,ACGACACT,0.123
14,CGCGGACA,0.329
15,GCGACAAC,0.167
16,GGTGCTAC,-0.204
17,ATTTCCAC,0.106
18,ACAATGTA,0.156
19,GCAAATTA,-0.0115
20,GCACATTA,-0.0601
21,GATTCTAA,0.0481
22,AGTCACAA,0.114
23,AGGCGGTG,-0.217
24,GCAGGATA,-0.224
25,GACAAGAA,0.374

row,Sequence,PBM E-score
1,ATCCTTGA,-0.0979
2,AACCTAAA,0.121
3,AACAGACA,0.295
4,CACAGGAA,0.0261
5,ACAATTGC,0.191
6,GCGGATCA,-0.116
7,ACTCGACC,-0.143
8,ATTATAAT,0.307
9,ATCGTATG,0.0884
10,AGTCTCCG,0.159
11,AAGACACA,0.169
12,GTGGACAA,0.468
13,GGCCGAAC,-0.239
14,ACTGTCAT,0.0249
15,ATTGTGTC,0.314
16,AATTCCTC,-0.0412
17,GTGTCTAA,0.192
18,CCGTTGAA,0.00808
19,CCACGTGG,-0.276
20,ATATGTGG,0.0596
21,ACGTGCCT,-0.148
22,GAGGACCC,-0.218
23,CTCTCCCC,-0.213
24,GACATTCA,0.449
25,GGACAGAC,0.375

row,Sequence,PBM E-score
1,CCGAACGC,0.158
2,TATTGTCA,0.282
3,GACATTAC,0.442
4,CTTGTCAC,0.296
5,CTCTTACC,0.0706
6,CTTCCGGA,0.132
7,CGACCGCG,-0.0918
8,ATCCGAAT,0.309
9,AACGCTAC,-0.137
10,CTGAGCGA,0.0585
11,ATGACACC,0.0663
12,AGCACACG,-0.0792
13,CGCGACAA,0.304
14,AAATGTTG,-0.0982
15,AACATTAA,0.158
16,CGGGGTAC,-0.216
17,AATGTACC,0.311
18,GGACATAC,0.48
19,AATGTCTA,0.454
20,CCAGGGAC,0.0428
21,GTAGACGA,0.115
22,ATGGACAA,0.485
23,CCAATAGC,-0.0522
24,CTTGTCCC,0.47
25,ACTAGACG,0.112
